# Compound activity (PubChem)
# Hits are enriched below; roughly 3.8% of the tested compounds scored in any of these assays.
# tim23-1 inh = growth inhibitors of tim23-1 mutant yeast. S. cerevisiae tim23-1 growth, BacTiter-Glo luminescence, 24 h. inhibition, % at 20 µM. 330,000 tested, 1.3% active. AID 463212;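 active means growth inhibition of the mutant yeast at or above 50%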;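 further: temperature-sensitive mutant grown at 25 °C; plate controls were DMSO-treated mutant yeast for no effect and medium wells lacking yeast for full effect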
# tim10-1 inh = growth inhibitors of tim10-1 mutant yeast; S. cerevisiae tim10-1 ts strain growth, BacTiter-Glo, 24 h; inhibition, % at 20 µM; 330,000 tested, 2.2% active;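 active means inhibition of at least 40%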;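 further: mutant grown at 25 °C; 0% = DMSO wells with yeast and 100% = wells holding no yeast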
# TIM10 inh = TIM10 yeast growth inhibition. S. cerevisiae TIM10 strain growth, BacTiter-Glo luminescence, 24 h. inhibition, % at 10 µM. 330,000 tested, 1.4% active;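 active means inhibition of 40% or more at the single tested concentration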;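 further: wild-type TIM10 isogenic control strain grown at permissive 25 °C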
# CR mimetic SO = caloric restriction mimetics inhibiting age-related superoxide in yeast; S. cerevisiae aged cells, superoxide DHE fluorescence; stronger effect = lower value; superoxide response (% of plate mean), % at 10 µM; 330,000 tested, 0.18% active;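 active means superoxide response under a set limit, about three screen SD below normal, cut at about 65% in these data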;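 further: yeast aged for seven days with compound at 30 °C before DHE staining; 100% = average MFI of all compound-treated wells on the plate with controls excluded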
# NALP3 yeast inh = inhibitors of NALP3 inflammasome in yeast. Yeast reconstituted NLRP3/ASC/caspase-1, beta-gal luminescence, 24 h. inhibition, % at 10 µM. 330,000 tested, 0.39% active;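 active means inhibition of 50% or more; inactive means inhibition below 50%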;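 further: plate controls were induced DMSO wells for no effect and uninduced yeast grown without galactose for full effect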
# tim10-1 conf = confirmation of tim10-1 mutant yeast growth inhibitors; shares compounds with tim10-1 inh; S. cerevisiae tim10-1 ts strain growth, BacTiter-Glo, 24 h; inhibition, % at 20 µM; 7,400 tested, 56% active;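 active means inhibition of yeast growth at or above a set limit in either of two repeat tests at 20 µM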;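 further: tim10-1 mutant grown at permissive 25 °C to find synthetic lethal compounds; 0% = DMSO yeast wells and 100% = medium wells without yeast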
# TIM10 conf = TIM10 yeast growth inhibition, confirmed; shares compounds with TIM10 inh; S. cerevisiae tim10 strain growth, BacTiter-Glo luminescence, 24 h; inhibition, % at 10 µM; 4,600 tested, 63% active; AID 463215;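 active means inhibition of yeast growth at or above a set limit in either of two replicates at 10 µM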;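 further: this counterscreen used the strain with wild-type TIM10; 0% = yeast with DMSO and 100% = medium wells lacking yeast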
# tim23-1 confirm = tim23-1 yeast growth inhibition, confirmed; shares compounds with tim23-1 inh; S. cerevisiae tim23-1 growth, BacTiter-Glo luminescence, 24 h; inhibition, % at 20 µM; 4,400 tested, 83% active; AID 463218;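 active means inhibition above about 39% in either of two replicate wells at 20 µM, limit read from the data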;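 further: temperature-sensitive tim23-1 mutant grown at 25 °C; 0% = DMSO wells with yeast and 100% = medium wells without yeast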
# * marks the source's active call; other numbers are inactive results; i = inactive; / = no result given.
SMILES,tim23-1 inh,tim10-1 inh,TIM10 inh,CR mimetic SO,NALP3 yeast inh,tim10-1 conf,TIM10 conf,tim23-1 confirm
COc1ccc(C(C(=O)NC2CCCCC2)N(C(=O)CCl)c2ccc(Cl)cc2)cc1 (stereo unspecified),16.8,20.8,19.4,119.6,1.0,/,/,/
COc1ccc(C2SCC(=O)N2CCCN(C)C)cc1 (stereo unspecified),-5.4,7.0,1.8,108.9,10.0,/,/,/
N/C(=N\OC(=O)c1ccc(Cl)cc1[N+](=O)[O-])c1cccnc1,30.4,29.1,21.5,95.5,17.6,/,/,/
Cc1ccc(-n2c(-c3ccccc3)n[nH]c2=S)cc1,24.4,33.1,21.2,98.4,15.1,/,/,/
Cc1nnc(Cl)c2nn(-c3ccccc3)c(C)c12,0.7,-5.0,-1.5,94.5,3.4,/,/,/
CC(C)C[C@H](NC(=O)c1nc[nH]c1C(=O)NC1CCNCC1)C(=O)OCc1ccccc1,-6.2,1.5,-14.0,/,5.1,/,/,/
CCOc1cccc(C(=O)NC(=S)NCc2cccnc2)c1,25.4,13.3,5.2,96.8,10.7,/,/,/
O=C1CC(c2cccc(Cl)c2)c2cc3c(cc2N1)CCC3 (stereo unspecified),60.3*,41.0*,13.5,158.9,7.1,22.6,/,56.5*
Cc1ccc(C)c2sc(N3CCN(C(=O)c4ccc([N+](=O)[O-])o4)CC3)nc12,72.8*,70.1*,-102.1,107.1,34.9,60.0*,/,7.1
Cc1cccc(NC(=S)NNC(=O)c2csc3c2CCC(C)C3)c1 (stereo unspecified),13.4,32.3,14.2,95.7,12.4,/,/,/
O=C(Oc1cccc(C(=S)N2CCOCC2)c1)c1ccc([N+](=O)[O-])cc1[N+](=O)[O-],78.4*,83.9*,84.1*,78.5,16.4,84.2*,90.2*,86.8*
O=C(NC(=S)Nc1cccc2cc(O)ccc12)c1ccccc1Br,51.5*,45.6*,14.7,108.3,36.8,20.6,/,49.0*
Oc1c(C(c2ccccn2)N2CCC(Cc3ccccc3)CC2)cc(Cl)c2cccnc12 (stereo unspecified),54.9*,43.4*,26.9,92.9,14.6,27.7,/,68.5*
CCN1C(=O)/C(=C\c2nc3ccccc3c(=O)n2CC)c2ccccc21,55.7*,55.5*,46.9*,149.4,15.5,44.2*,32.6*,57.3*
CCCCNC(=S)NNC(=O)c1ccco1,0.6,4.3,6.1,92.2,15.2,/,/,/
COc1ccccc1NC(=O)C1CCCN(c2ncnc3c2nc2n3CCCCC2)C1 (stereo unspecified),15.1,18.7,8.7,100.2,10.3,/,/,/
CN(C)CCN(C)Cc1c2ccccc2c(CN(C)CCN(C)C)c2ccccc12,58.0*,47.1*,31.8,100.0,4.2,35.5*,/,56.3*
CN(Cc1ccccc1)C(=O)c1nn2cccnc2c1Cl,5.1,17.7,6.4,104.3,-2.1,/,/,/
Cn1c(NCCO)nc2c(c1=O)C1(CCCCC1)Cc1ccccc1-2,58.8*,59.5*,31.3,101.8,10.5,37.1*,/,62.9*
CN(C)C(CNC(=O)CCNS(=O)(=O)c1ccccc1C(F)(F)F)c1ccccc1 (stereo unspecified),-10.8,-15.4,-8.6,105.9,8.0,/,/,/
O=S(=O)(Nc1ccc(F)cc1Cl)c1ccc(-c2cnc(C3CC3)o2)cc1,54.6*,53.2*,17.9,99.5,18.9,16.6,/,48.9*
O=C(Nc1nc(-c2ccccn2)cs1)c1ccc(Br)s1,56.2*,53.1*,22.7,92.4,14.9,33.9*,/,47.3*
CCN(CC)c1ccc(/C=N/NC(=O)c2nnn(-c3nonc3N)c2C(C)C)c(O)c1,61.9*,71.6*,60.3*,88.4,23.8,16.2,66.2*,61.0*
CC1CCN(C(=O)COC(=O)c2cccc(S(=O)(=O)N(C)c3ccccc3)c2)CC1,22.2,-7.3,-3.2,112.2,16.3,/,/,/
O=C(CSc1ccc(Cl)cc1)NC1=NN(c2ccccc2)C(=O)C1,62.8*,48.5*,10.8,99.5,18.9,16.9,/,-12.0
SMILES,tim23-1 inh,tim10-1 inh,TIM10 inh,CR mimetic SO,NALP3 yeast inh,tim10-1 conf,TIM10 conf,tim23-1 confirm
O=C(N(c1ccccc1)c1ccccc1)N(c1ccccc1)c1ccccc1,51.7*,45.6*,39.3,98.2,-1.5,21.5,/,41.2*
CCCCc1cc(=O)oc2c(C)c(OCc3nn[nH]n3)ccc12,-2.3,5.7,-4.3,107.1,10.5,/,/,/
CC1CCc2nc3ccc(S(=O)(=O)N4CCC(C(=O)N5CCCCCC5)CC4)cc3c(C(=O)O)c2C1 (stereo unspecified),12.4,5.1,3.3,93.9,4.6,/,/,/
Cc1ccc(Nc2cc(C)nc(-c3ccccc3)n2)cc1,51.2*,42.4*,39.2,108.5,18.8,32.9*,/,58.4*
Nc1ccc(N=Nc2ccccc2)c2ccccc12,80.0*,49.2*,65.2*,95.4,34.0,38.6*,75.4*,12.6
CCN(CC)c1ccc2c(Cl)c(Br)c(=O)oc2c1,63.9*,60.3*,72.2*,93.2,6.0,58.8*,67.8*,77.9*
O=C(c1ccc2c(c1)OCCO2)C1CCN(S(=O)(=O)c2ccccc2F)CC1,52.8*,50.3*,42.3*,104.5,23.4,42.8*,29.8,48.5*
CCCNC(=O)CN1CCN(S(=O)(=O)c2ccc(Br)s2)CC1,28.0,4.6,1.4,92.1,9.0,/,/,/
C[C@@H]1CC=C[C@H]2[C@H]1C(=O)N(Cc1ccccc1)[C@H]2c1ccc(-c2ccc(F)cc2)cc1F,-18.0,8.6,3.2,110.6,10.9,/,/,/
COc1cccc(-c2ccc(SCC(=O)c3ccccc3)nn2)c1,11.8,22.5,41.7*,111.0,-58.8,/,42.0*,/
CCOC(=O)N1CCN(c2ncnc3c2oc2nc(C(C)C)c4c(c23)CCC4)CC1,40.7,43.6*,46.1*,120.7,14.5,33.6*,36.5*,/
O=C(NCC1COc2ccccc2O1)c1cc(S(=O)(=O)N2CCOCC2)ccc1F (stereo unspecified),10.0,13.9,-0.9,/,12.9,/,/,/
Cc1cc(NC(=O)CSc2nc(-c3ccccc3Cl)nc3c2c(=O)n(C)c(=O)n3C)no1,-16.0,-0.5,6.1,89.6,-1.3,/,/,/
CC(C)(C)NC(=O)CSc1nc2ccc(Nc3nc(N4CCOCC4)nc(N4CCOCC4)n3)cc2s1,21.3,28.5,22.0,94.1,20.3,/,/,/
Cc1ccc(C(=O)NCCC(=O)N2CCCC2)cc1,-2.2,-6.3,-2.4,94.6,6.3,/,/,/
Fc1ccccc1-c1nc(NC2CCCC2)c2ccccc2n1,67.2*,52.4*,52.5*,71.8,10.3,50.1*,48.4*,75.2*
COC(=O)c1cccc(NS(=O)(=O)c2ccc(OC)c(C(=O)N3CCOCC3)c2)c1C,9.0,-16.8,-8.8,107.1,2.1,/,/,/
COc1ccc2cc3cc(C(=O)N4CCN(Cc5ccc6c(c5)OCO6)CC4)oc3nc2c1,68.4*,38.7,40.2*,98.4,37.0,/,-3.4,83.0*
O=C(Oc1c(Cl)cc(Cl)c2cccnc12)c1cccc([N+](=O)[O-])c1,62.6*,50.7*,50.5*,182.7,43.8,27.5,-26.6,72.6*
